From PubChem BioAssay (NCI) come the findings set out here.

Molecules are shown by their SMILES. The panel holds about 83,000 compounds, 20% with a hit somewhere; the sample as a whole holds those more often.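 Percent growth is the endpoint: 0 to 100 indicates growth inhibition (40 means 60% inhibition), 0 means no net growth, and negative values indicate cell death.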 A number with no mark means an inactive call. Calls of active or inactive are those of the source. Rule for the calls: active = growth percent below 10; inactive = the rest.

The assay has as its system NCI-H226 lung. As to the kind of experiment: NCI-60 one-dose screen, 48 h (100 = growth as untreated, 0 = no growth, -100 = all killed). The note with it: 10 µM unless noted.
Take `COc1ccc(OC)c(/C=N/Nc2ncnc3c2c(C)nn3C)c1`: the growth was 92.6%.

For `Cc1c[n+](Cc2ccc3ccccc3c2)cn1Cc1ccc2ccccc2c1`, the growth is 31.8%.

Regarding `COc1cc(OC)c(/C=C/C(=O)c2c(OC)cccc2OC)c(OC)c1`, the growth was 47.3%.

Take `COC(=O)c1c(C)nc(C)c2c1C(=O)C(Br)=C(NCc1ccccc1)C2=O`: the growth was 71%.

`CCNCCNc1cc(-c2ccc(C(F)(F)F)cc2)c(C#N)c2nc3ccccc3n12`: the growth was -66.1% (active).

Consider `CSc1nc2ccccc2cc1/C=[N+](\[O-])c1ccccc1`, for which the growth is 73.9%.

`CC(=O)Oc1ccc(N2C(=O)C(Cl)=C(Nc3cccc(C(F)(F)F)c3)C2=O)cc1`: the growth is 92.1%.

For the molecule `CC(=O)Oc1ccc(C)cc1C`, the growth was 107%.

As for `O=C(Nc1ccc(Oc2cccc(Cl)c2)c(Cl)c1)c1cnccn1`, the growth is 64.1%.

With `CCC(=O)Oc1ccc(-c2ccccc2)cc1Br`, the growth was 96.1%.

Take `CCN(CC)CC(O)COc1c(Br)c(Br)c(Br)c2c1OC(C)(C)C2` (stereo unspecified): the growth is 46.4%.

With `Fc1cc2c(cc1Cl)N(c1ncnc3ccc(-c4ccc5n[nH]nc5c4)cc13)CC2`, the growth is 88.1%.

In the case of `Nc1c(C(=O)Nc2ccncc2)sc2nc3c(cc12)C(O)CCC3` (stereo unspecified), the growth is 90.2%.

Turning to `CCOC(=O)c1cc2c(n1Cc1cc(OC)c(OC)c(OC)c1)-c1nc(N)sc1CCC2`, the growth was 73.4%.

With `Cc1ccc(Nn2c(SCC(=O)Nc3nc(-c4ccccc4)cs3)nc(C)c2C)cc1`, the growth was 46.3%.

For the molecule `O=C(NCc1ccc(Cl)cc1Cl)C1CCC(=O)N1c1cccs1` (stereo unspecified), the growth is 103%.
